# The supplement of paper PMC10849652
# Of roughly 8,800 targets only a part is listed; those with a hit were picked by preference. About 0.5% of all pairs of compound and target were hits. Unmarked numbers belong to inactive results.
# Experiments:
# Assay in all cases: log2 fold change, soluble protein after heating vs DMSO (PISA); higher = thermal stabilisation; K562 lysate, 10 uM; active = over 0.2 and 3.5 SD of the protein, either way, in both replicates (recomputed)
# vemurafenib = compound: CCCS(=O)(=O)Nc1ccc(F)c(C(=O)c2c[nH]c3ncc(-c4ccc(Cl)cc4)cc23)c1F [vemurafenib]
# Summary of the method: (§1)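 Thermal stability, expressed as log-two fold change relative to solvent controls, is given from duplicates. Crude K562 extract in PBS pH 7.4 with 1 mM MgCl2, at 1 mg/mL protein, was treated with 10 μM compound for 30 min and heated in aliquots for 3 min across 48°C-58°C. After pooling, adjustment to 0.5% NP-40 at 4°C and centrifugation at 21,000xg for 90 min, supernatant protein was measured by TMTpro 16plex LC-MS/MS with channel sums equalised.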
# [1] = compound: CCCS(=O)(=O)Nc1ccc(F)c(C(=O)c2c[nH]c3ncc(Cl)cc23)c1F
# Summary of the method: as §1
# barasertib = compound: CCN(CCCOc1ccc2c(Nc3cc(CC(=O)Nc4cccc(F)c4)[nH]n3)ncnc2c1)CCOP(=O)(O)O [barasertib]
# Summary of the method: as §1
# [2] = compound: CC[C@@H]1C(=O)N(C)c2cnc(Nc3ccc(C(=O)NC4CCN(C)CC4)cc3OC)nc2N1C1CCCC1
# Summary of the method: as §1
# volasertib = compound: CC[C@@H]1C(=O)N(C)c2cnc(Nc3ccc(C(=O)N[C@H]4CC[C@H](N5CCN(CC6CC6)CC5)CC4)cc3OC)nc2N1C(C)C [volasertib]
# Summary of the method: as §1
# [3] = compound: CCn1c(C(=O)N(C2CC2)C2CC2)cc2c3c(ncn3C)c(Nc3cc(C)n(C)n3)nc21
# Summary of the method: as §1
# [4] = compound: CCn1cc(-c2ccnc3[nH]c(-c4cccc(CN(C)C)c4)cc23)c(-c2ccc(NC(=O)N(C)C)cc2)n1
# Summary of the method: as §1
# [5] = compound: CN1CCC(CNc2ccc3ncc(-c4cccc(OC(F)(F)F)c4)n3n2)CC1
# Summary of the method: as §1
# saracatinib = compound: CN1CCN(CCOc2cc(OC3CCOCC3)c3c(Nc4c(Cl)ccc5c4OCO5)ncnc3c2)CC1 [saracatinib]
# Summary of the method: as §1
# sotrastaurin = compound: CN1CCN(c2nc(C3=C(c4c[nH]c5ccccc45)C(=O)NC3=O)c3ccccc3n2)CC1 [sotrastaurin]
# Summary of the method: as §1
# Sequence of UniProt Q13885 (Q13885 whole entry, looked up): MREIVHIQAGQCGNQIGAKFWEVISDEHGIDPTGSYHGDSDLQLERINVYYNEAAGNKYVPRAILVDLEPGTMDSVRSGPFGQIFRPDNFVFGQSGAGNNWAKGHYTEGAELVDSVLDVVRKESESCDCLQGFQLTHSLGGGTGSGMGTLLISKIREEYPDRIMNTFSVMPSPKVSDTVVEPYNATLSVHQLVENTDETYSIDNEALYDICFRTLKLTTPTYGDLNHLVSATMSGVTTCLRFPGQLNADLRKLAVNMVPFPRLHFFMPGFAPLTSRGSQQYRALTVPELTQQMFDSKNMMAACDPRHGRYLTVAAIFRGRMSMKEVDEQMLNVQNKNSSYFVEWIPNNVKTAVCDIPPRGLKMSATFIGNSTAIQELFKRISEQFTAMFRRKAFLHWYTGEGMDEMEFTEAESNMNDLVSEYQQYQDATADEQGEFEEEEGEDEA
# Sequence of UniProt P33981 (P33981 whole entry, looked up): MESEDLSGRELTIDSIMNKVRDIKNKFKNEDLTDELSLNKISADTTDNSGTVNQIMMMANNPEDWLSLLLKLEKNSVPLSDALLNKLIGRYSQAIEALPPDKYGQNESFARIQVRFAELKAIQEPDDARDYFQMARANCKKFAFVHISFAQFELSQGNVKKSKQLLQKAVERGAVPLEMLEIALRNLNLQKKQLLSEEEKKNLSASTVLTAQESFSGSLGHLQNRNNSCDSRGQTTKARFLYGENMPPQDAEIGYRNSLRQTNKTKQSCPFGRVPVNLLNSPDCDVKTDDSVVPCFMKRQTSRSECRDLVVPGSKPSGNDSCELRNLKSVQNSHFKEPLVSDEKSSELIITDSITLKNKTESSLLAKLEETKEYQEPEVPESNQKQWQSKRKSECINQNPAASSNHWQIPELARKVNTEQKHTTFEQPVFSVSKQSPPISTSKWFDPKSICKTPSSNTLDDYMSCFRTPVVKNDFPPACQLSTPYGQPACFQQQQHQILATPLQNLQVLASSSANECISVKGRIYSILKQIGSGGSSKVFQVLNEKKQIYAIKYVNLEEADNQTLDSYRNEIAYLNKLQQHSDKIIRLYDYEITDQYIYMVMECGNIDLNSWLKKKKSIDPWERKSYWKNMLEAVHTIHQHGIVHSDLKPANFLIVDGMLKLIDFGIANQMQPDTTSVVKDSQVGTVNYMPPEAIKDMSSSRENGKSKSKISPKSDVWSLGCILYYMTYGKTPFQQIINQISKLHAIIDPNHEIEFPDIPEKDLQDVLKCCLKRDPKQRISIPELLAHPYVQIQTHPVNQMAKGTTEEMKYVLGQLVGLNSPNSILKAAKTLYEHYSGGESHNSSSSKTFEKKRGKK
# Sequence of UniProt O95801 (O95801 whole entry, looked up): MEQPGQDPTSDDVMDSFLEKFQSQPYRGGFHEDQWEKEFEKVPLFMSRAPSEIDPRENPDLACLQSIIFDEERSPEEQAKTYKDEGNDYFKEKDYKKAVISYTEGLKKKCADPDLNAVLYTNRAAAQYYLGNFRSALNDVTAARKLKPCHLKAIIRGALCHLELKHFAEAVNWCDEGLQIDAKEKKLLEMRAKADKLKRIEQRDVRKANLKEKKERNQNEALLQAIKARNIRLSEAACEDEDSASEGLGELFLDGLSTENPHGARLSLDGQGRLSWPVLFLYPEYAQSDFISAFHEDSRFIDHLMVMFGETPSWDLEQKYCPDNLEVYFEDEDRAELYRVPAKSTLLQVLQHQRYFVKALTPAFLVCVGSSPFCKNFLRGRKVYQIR
# Sequence of UniProt Q96LJ8 (Q96LJ8 whole entry, looked up): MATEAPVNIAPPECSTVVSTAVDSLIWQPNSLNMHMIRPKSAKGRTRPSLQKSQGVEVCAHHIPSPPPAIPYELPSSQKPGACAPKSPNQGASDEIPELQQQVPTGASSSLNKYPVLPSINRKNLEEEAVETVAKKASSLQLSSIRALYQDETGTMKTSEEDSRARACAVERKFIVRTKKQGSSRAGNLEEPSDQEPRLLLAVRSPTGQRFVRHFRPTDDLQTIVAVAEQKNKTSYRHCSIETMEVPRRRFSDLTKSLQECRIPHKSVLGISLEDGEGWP
# Sequence of UniProt Q9NUY8 (Q9NUY8 whole entry, looked up): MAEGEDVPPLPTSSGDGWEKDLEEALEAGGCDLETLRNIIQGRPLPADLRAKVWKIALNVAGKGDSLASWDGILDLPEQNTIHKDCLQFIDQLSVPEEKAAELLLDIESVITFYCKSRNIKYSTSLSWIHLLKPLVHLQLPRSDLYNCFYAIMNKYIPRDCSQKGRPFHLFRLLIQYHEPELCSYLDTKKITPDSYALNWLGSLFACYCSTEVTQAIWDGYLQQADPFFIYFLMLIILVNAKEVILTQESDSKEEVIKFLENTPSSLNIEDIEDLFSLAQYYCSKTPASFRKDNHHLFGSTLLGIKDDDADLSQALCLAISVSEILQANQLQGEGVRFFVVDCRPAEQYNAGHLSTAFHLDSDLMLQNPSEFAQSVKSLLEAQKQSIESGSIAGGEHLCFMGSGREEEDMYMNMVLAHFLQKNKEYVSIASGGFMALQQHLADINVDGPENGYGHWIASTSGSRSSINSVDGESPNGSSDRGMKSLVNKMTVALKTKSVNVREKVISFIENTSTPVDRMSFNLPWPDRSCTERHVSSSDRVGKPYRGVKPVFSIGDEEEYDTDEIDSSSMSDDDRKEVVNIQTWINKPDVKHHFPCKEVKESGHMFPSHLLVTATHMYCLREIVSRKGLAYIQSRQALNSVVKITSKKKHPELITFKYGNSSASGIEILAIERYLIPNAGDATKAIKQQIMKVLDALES
# Sequence of UniProt O43615 (O43615 whole entry, looked up): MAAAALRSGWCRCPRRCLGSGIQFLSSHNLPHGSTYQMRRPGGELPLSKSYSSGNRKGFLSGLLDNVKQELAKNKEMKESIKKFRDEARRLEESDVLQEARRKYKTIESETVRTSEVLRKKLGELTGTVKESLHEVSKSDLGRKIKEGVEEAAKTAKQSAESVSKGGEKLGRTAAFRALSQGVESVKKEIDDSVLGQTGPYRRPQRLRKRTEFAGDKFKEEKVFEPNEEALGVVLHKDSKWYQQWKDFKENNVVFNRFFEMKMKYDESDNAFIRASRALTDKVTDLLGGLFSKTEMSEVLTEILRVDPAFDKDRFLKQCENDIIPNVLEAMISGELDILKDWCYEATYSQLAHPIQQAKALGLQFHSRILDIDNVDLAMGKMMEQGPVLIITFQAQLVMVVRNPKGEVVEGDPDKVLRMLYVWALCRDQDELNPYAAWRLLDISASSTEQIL
# Sequence of UniProt Q8NBN3 (Q8NBN3 whole entry, looked up): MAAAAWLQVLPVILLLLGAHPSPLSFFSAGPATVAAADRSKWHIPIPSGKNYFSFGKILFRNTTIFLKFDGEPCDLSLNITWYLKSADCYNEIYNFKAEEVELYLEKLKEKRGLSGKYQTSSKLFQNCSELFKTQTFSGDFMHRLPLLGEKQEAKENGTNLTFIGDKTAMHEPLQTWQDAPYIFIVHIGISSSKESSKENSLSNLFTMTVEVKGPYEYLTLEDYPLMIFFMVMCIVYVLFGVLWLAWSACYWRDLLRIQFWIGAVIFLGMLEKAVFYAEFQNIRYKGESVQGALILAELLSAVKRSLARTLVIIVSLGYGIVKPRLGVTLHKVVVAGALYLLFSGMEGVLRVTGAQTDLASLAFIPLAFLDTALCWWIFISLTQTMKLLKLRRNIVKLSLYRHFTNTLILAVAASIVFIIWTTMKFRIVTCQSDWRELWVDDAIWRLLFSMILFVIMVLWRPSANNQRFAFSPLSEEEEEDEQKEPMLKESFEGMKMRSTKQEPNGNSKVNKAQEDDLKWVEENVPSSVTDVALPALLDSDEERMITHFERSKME
# Sequence of UniProt Q96F44 (Q96F44 whole entry, looked up): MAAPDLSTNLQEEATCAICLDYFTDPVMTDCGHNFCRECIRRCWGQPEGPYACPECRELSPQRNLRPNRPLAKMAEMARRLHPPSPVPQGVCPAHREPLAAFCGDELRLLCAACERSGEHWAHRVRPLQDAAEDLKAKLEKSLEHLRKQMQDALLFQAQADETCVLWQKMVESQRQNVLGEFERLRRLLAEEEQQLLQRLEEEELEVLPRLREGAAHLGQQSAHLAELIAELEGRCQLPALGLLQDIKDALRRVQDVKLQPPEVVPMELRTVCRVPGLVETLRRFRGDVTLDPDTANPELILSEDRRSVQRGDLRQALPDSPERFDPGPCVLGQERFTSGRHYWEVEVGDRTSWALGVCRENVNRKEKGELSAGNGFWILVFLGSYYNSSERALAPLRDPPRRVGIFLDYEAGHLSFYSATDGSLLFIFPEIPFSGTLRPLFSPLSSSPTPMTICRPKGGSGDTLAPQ
# Sequence of UniProt Q99081 (Q99081 whole entry, looked up): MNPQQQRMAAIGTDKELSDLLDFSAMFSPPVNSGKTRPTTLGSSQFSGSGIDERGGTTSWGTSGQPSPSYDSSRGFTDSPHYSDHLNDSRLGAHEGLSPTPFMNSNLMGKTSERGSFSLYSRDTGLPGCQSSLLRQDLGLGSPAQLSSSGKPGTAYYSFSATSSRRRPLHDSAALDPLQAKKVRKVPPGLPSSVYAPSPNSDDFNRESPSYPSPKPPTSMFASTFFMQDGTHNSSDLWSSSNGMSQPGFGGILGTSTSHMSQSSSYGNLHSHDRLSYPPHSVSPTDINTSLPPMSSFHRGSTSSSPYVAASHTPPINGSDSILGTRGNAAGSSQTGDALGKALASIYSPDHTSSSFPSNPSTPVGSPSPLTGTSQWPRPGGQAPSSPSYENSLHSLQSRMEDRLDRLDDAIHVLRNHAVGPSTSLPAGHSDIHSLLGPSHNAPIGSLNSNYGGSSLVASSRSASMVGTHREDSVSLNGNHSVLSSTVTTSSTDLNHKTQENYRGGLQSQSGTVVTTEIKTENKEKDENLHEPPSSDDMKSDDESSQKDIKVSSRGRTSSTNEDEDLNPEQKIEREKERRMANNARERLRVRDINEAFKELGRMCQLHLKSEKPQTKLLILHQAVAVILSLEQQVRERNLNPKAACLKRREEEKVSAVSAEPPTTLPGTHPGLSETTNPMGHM
Target,log2 fold change (vemurafenib),log2 fold change [1],log2 fold change (barasertib),log2 fold change [2],log2 fold change (volasertib),log2 fold change [3],log2 fold change [4],log2 fold change [5],log2 fold change (saracatinib),log2 fold change (sotrastaurin)
THEMIS2 (UniProt Q5TEJ8),-0.004,0.11,-0.052,0.016,0.132,0.015,-0.019,0.004,0.01,-0.016
TBC1D23 (UniProt Q9NUY8),-0.003,0.011,0,-0.027,-0.029,-0.012,-0.058,0.023,0.012,0.017
TMEM97 (UniProt Q5BJF2),0.076,-0.027,0.037,0.028,0.099,-0.048,-0.327 (active),0.173,0.002,-0.08
TTI1 (UniProt O43156),0.006,-0.012,0.055,-0.093,-0.026,0.006,-0.074,0.019,-0.003,0.006
UBXN10 (UniProt Q96LJ8),0.008,-0.089,-0.133,0.095,0.074,0.01,-0.082,0.021,-0.016,-0.012
TMEM70 (UniProt Q9BUB7),-0.016,0.029,0.063,-0.072,-0.004,-0.027,-0.378 (active),0.027,0.023,0.122
TTMP isoform 3 (UniProt Q5BVD1),0.227,0.029,-0.025,0.122,0.031,-0.182,-0.88 (active),0.316,0.012,-0.029
TMEM263 (UniProt Q8WUH6),0.086,-0.024,0.19,0.133,0.023,0.097,-0.034,-0.242,0.109,-0.003
UBXN2B (UniProt Q14CS0),0.148,0.049,0.147,0.065,-0.066,-0.035,-0.142,0.074,-0.068,
TBC1D20 isoform 3 (UniProt Q96BZ9),-0.088,-0.069,0.438 (active),0.043,0.008,0.059,0.046,-0.033,-0.038,-0.096
TUBGCP4 (UniProt Q9UGJ1),0.088,0.028,0.116,0.039,-0.027,0.026,0.013,-0.077,0.025,0.109
TRAPPC9 isoform 2 (UniProt Q96Q05),0.053,0.001,0.007,-0.004,-0.059,0.021,0.011,0.019,0.005,-0.035
UCHL5 (UniProt Q5LJA9),-0.021,-0.061,-0.01,-0.103,0.03,-0.108,0.019,0,0.023,0.007
TMEM87A (UniProt Q8NBN3),0.032,-0.007,-0.025,0.008,-0.006,-0.026,-0.114,0.332 (active),-0.001,0.017
TRAF2 isoform 2 (UniProt Q12933),-0.004,0.012,0,0.072,-0.006,0.013,-0.034,-0.032,-0.011,-0.029
TRIM25 (UniProt Q14258),0.017,0.012,0.001,-0.024,-0.006,-0.007,0.029,-0.035,-0.002,-0.05
TTC4 (UniProt O95801),0.004,0.05,-0.004,0.008,-0.024,0.007,-0.089,-0.027,0.033,0.005
TCF12 isoform 3 (UniProt Q99081),0.008,-0.068,-0.037,0.034,-0.094,0.017,-0.04,0.079,0.043,-0.054
TBK1 (UniProt Q9UHD2),0.008,0.002,-0.03,-0.058,-0.064,-0.021,0.216,0.079,-0.029,-0.045
TLK1 isoform 2 (UniProt Q9UKI8),0.001,-0.003,0.06,-0.048,-0.078,0.01,-0.092,0.072,0.014,0.393 (active)
TPP2 (UniProt Q5VZU9),0.003,0.061,-0.002,0.014,0.003,-0.005,-0.147,0.088,-0.022,0.044
TMOD1 (UniProt P28289),-0.015,-0.02,0.027,-0.027,-0.031,-0.024,0.041,-0.031,-0.001,-0.017
TRIM11 (UniProt Q96F44),-0.049,-0.018,-0.034,-0.001,-0.043,0.022,0.024,0.009,0.024,-0.009
TTK (UniProt P33981),-0.009,0.02,0.06,0.089,-0.026,-0.048,-0.018,0.01,-0.037,0.072
UBE4A isoform 2 (UniProt Q14139),-0.008,-0.001,-0.009,0.003,-0.053,0.031,-0.03,-0.081,0.011,0.025
TUBA4A (UniProt P68366),0.003,-0.045,0.028,-0.023,-0.056,0.033,-0.05,0.003,-0.036,-0.039
TUBB2A (UniProt Q13885),-0.001,0.016,-0.013,-0.007,-0.049,0.003,-0.032,0.002,0.011,0.017
TRIP12 isoform 2 (UniProt Q14669),0.014,0.068,0.038,-0.001,-0.028,0.091,-0.031,0.036,-0.007,0.013
TIMM44 (UniProt O43615),-0.035,-0.017,0.07,-0.006,-0.034,0.022,-0.02,-0.065,0.012,-0.026
TGFBRAP1 (UniProt Q8WUH2),-0.031,0.02,0.031,-0.069,-0.062,0.049,0,-0.075,0.005,-0.001
